# Structures can show the parent of a compound that is named as a salt. ± gives the standard deviation of the averaged measurements.
# Columns and labels:
# [1] = system: mESC LDLR-Dup GFP reporter (SpCas9 MH-deletion repair); test: fraction of GFP+ cells relative to DMSO control (fold change); higher = more MH-deletion repair to in-frame LDLR (or more editing); conditions: 2 µM; 7 days post-transfection
# [2] = system: 6.0 (DMSO control at this site: 1-bp insertion 0.296, MH deletion 0.491, edited 0.076) ACGATTGGCCCCCACAAAGCGGACCAGCCAGCGTGCTAGGGAATAAGGCCAACTTGCACCC; test: fraction of edited reads among all mapped reads; higher = more Cas9 editing; conditions: mESC; 2uM; 72 h treatment, harvest day 5
# [3] = system: 6.0 (DMSO control at this site: 1-bp insertion 0.296, MH deletion 0.491, edited 0.076) ACGATTGGCCCCCACAAAGCGGACCAGCCAGCGTGCTAGGGAATAAGGCCAACTTGCACCC; test: fraction of microhomology deletions among edited reads; higher = more MH deletions; conditions: mESC; 2uM; 72 h treatment, harvest day 5
# [4] = system: 6.0 (DMSO control at this site: 1-bp insertion 0.296, MH deletion 0.491, edited 0.076) ACGATTGGCCCCCACAAAGCGGACCAGCCAGCGTGCTAGGGAATAAGGCCAACTTGCACCC; test: fraction of 1-bp insertions among edited reads; higher = more 1-bp insertion outcomes; conditions: mESC; 2uM; 72 h treatment, harvest day 5
# [5] = system: 24.0 GACCACAGCCCCCAGCAGGGGAGGCCCCCAGCAGGGGAGGCCCACACCTGCCCCAGCACCT; test: fraction of edited reads among all mapped reads; higher = more Cas9 editing; conditions: mESC; 2uM; 72 h treatment, harvest day 5
# [6] = system: 24.0 GACCACAGCCCCCAGCAGGGGAGGCCCCCAGCAGGGGAGGCCCACACCTGCCCCAGCACCT; test: fraction of microhomology deletions among edited reads; higher = more MH deletions; conditions: mESC; 2uM; 72 h treatment, harvest day 5
# [7] = system: 24.0 GACCACAGCCCCCAGCAGGGGAGGCCCCCAGCAGGGGAGGCCCACACCTGCCCCAGCACCT; test: fraction of 1-bp insertions among edited reads; higher = more 1-bp insertion outcomes; conditions: mESC; 2uM; 72 h treatment, harvest day 5
smiles,measurement,setting,value
Cc1nc2c(O)cccc2c(=O)[nH]1,fraction of GFP+ cells,[1],0.926 ± 0.11
O=C(NCc1ccccc1)c1csc(Nc2ccncn2)n1 [Thiazovivin],fraction of GFP+ cells,[1],0.987 ± 0.18
CNc1ccc([N+](=O)[O-])c(Nc2ccc3[nH]ncc3c2)n1,fraction of edited reads among all mapped reads,[2],0.1
same,fraction of microhomology deletions among edited reads,[3],0.551
same,fraction of 1-bp insertions among edited reads,[4],0.269
same,fraction of GFP+ cells,[1],2.16 ± 0.36
CC(=O)c1cc([N+](=O)[O-])c(Sc2ccc(F)cc2F)s1,fraction of GFP+ cells,[1],0.785 ± 0.22
NC(=O)c1ccccc1 [Benzamide],fraction of GFP+ cells,[1],1.01 ± 0.07
O=c1cc(N2CCOCC2)oc2c(-c3cccc4c3sc3ccccc34)cccc12,fraction of GFP+ cells,[1],0.732 ± 0.4
C[C@H]1CNCCCN1S(=O)(=O)c1cccc2cncc(F)c12 [Ripasudil (K-115) hydrochloride dihydrate],fraction of GFP+ cells,[1],1.31 ± 0.45
CCCCOc1c(C(=O)c2c(F)cc(C)cc2F)c[nH]c2nncc1-2,fraction of edited reads among all mapped reads,[5],0.0449
same,fraction of edited reads among all mapped reads,[2],0.0886
same,fraction of microhomology deletions among edited reads,[6],0.705
same,fraction of microhomology deletions among edited reads,[3],0.523
same,fraction of 1-bp insertions among edited reads,[7],0.0164
same,fraction of 1-bp insertions among edited reads,[4],0.258
same,fraction of GFP+ cells,[1],1.7 ± 0.11
O=C(Nc1ccncc1)c1cc([N+](=O)[O-])ccc1Cl,fraction of GFP+ cells,[1],1.74 ± 0.44
Cc1cnc(NC(=O)Nc2cc(Br)c(C)cc2OC[C@@H]2CNCCO2)cn1,fraction of GFP+ cells,[1],1.14 ± 0.08
CC(C)(C#N)c1ccc(N2C(=O)OCc3cnc4ccc(-c5cnc6ccccc6c5)cc4c32)cc1,fraction of edited reads among all mapped reads,[2],0.0904
same,fraction of microhomology deletions among edited reads,[3],0.53
same,fraction of 1-bp insertions among edited reads,[4],0.267
same,fraction of GFP+ cells,[1],1.01 ± 0.45
Nc1cc(F)ccc1NC(=O)c1ccc(CNC(=O)/C=C/c2cccnc2)cc1 [Tucidinostat (Chidamide)],fraction of edited reads among all mapped reads,[5],0.0463
same,fraction of edited reads among all mapped reads,[2],0.0652
same,fraction of microhomology deletions among edited reads,[6],0.571
same,fraction of microhomology deletions among edited reads,[3],0.502
same,fraction of 1-bp insertions among edited reads,[7],0.103
same,fraction of 1-bp insertions among edited reads,[4],0.272
Nc1ncnc2c1c(-c1cnc3[nH]ccc3c1)nn2C1CCCC1,fraction of edited reads among all mapped reads,[2],0.0596
same,fraction of microhomology deletions among edited reads,[3],0.403
same,fraction of 1-bp insertions among edited reads,[4],0.412
same,fraction of GFP+ cells,[1],0.289 ± 0.034
Nc1nc2[nH]cc(CCc3ccc(C(=O)N[C@@H](CCC(=O)O)C(=O)O)cc3)c2c(=O)[nH]1 [Pemetrexed],fraction of edited reads among all mapped reads,[2],0.0705
same,fraction of microhomology deletions among edited reads,[3],0.608
same,fraction of 1-bp insertions among edited reads,[4],0.152
same,fraction of GFP+ cells,[1],1.53 ± 0.08
S=c1nc[nH]c2nc[nH]c12 [6-Mercaptopurine (6-MP) Monohydrate],fraction of edited reads among all mapped reads,[2],0.0627
same,fraction of microhomology deletions among edited reads,[3],0.429
same,fraction of 1-bp insertions among edited reads,[4],0.326
same,fraction of GFP+ cells,[1],1.21 ± 0.061
Cc1cc(C)nc(SCC(=O)Nc2ncc(Cc3cccc4ccccc34)s2)n1,fraction of edited reads among all mapped reads,[5],0.0587
same,fraction of edited reads among all mapped reads,[2],0.13
same,fraction of microhomology deletions among edited reads,[6],0.552
same,fraction of microhomology deletions among edited reads,[3],0.498
same,fraction of 1-bp insertions among edited reads,[7],0.105
same,fraction of 1-bp insertions among edited reads,[4],0.295
same,fraction of GFP+ cells,[1],1.15 ± 0.61
CO[C@H]1/C=C/O[C@@]2(C)Oc3c(C)c(O)c4c(O)c(c(/C=N/N5CCN(C6CCCC6)CC5)c(O)c4c3C2=O)NC(=O)/C(C)=C\C=C\[C@H](C)[C@H](O)[C@@H](C)[C@@H](O)[C@@H](C)[C@H](OC(C)=O)[C@@H]1C [Rifapentine],fraction of edited reads among all mapped reads,[2],0.14
same,fraction of microhomology deletions among edited reads,[3],0.538
same,fraction of 1-bp insertions among edited reads,[4],0.258
same,fraction of GFP+ cells,[1],3.03 ± 0.37
O=C(O)C(Cc1ccccc1[N+](=O)[O-])=NNc1nc(-c2ccc(Cl)c(Cl)c2)cs1 (mixture of isomers),fraction of GFP+ cells,[1],1.15 ± 0.48
CCn1c(=O)c(-c2ccc(Cl)cc2Cl)cc2cnc(Nc3ccc(N4CCNCC4)c(F)c3)nc21,fraction of edited reads among all mapped reads,[2],0.0726
same,fraction of microhomology deletions among edited reads,[3],0.477
same,fraction of 1-bp insertions among edited reads,[4],0.288
same,fraction of GFP+ cells,[1],0.433 ± 0.12
CCc1c2c(nc3ccc(OC(=O)N4CCC(N5CCCCC5)CC4)cc13)-c1cc3c(c(=O)n1C2)COC(=O)[C@]3(O)CC [Irinotecan HCl Trihydrate],fraction of edited reads among all mapped reads,[2],0.104
same,fraction of microhomology deletions among edited reads,[3],0.571
same,fraction of 1-bp insertions among edited reads,[4],0.249
same,fraction of GFP+ cells,[1],0.463 ± 0.066
CC(C)=CCC[C@](C)(O)[C@H]1CC[C@]2(C)[C@@H]1[C@H](O)C[C@@H]1[C@@]3(C)CC[C@H](O)C(C)(C)[C@@H]3[C@@H](O)C[C@]12C [(20S)-Protopanaxatriol],fraction of GFP+ cells,[1],1.02 ± 0.14
O=C(O)c1cc2cccc([N+](=O)[O-])c2[nH]1,fraction of GFP+ cells,[1],1.04 ± 0.19
O=C(c1cccc(Cl)c1F)N1CCN(Cc2cccc(Nc3nccs3)n2)CC1,fraction of edited reads among all mapped reads,[2],0.0584
same,fraction of microhomology deletions among edited reads,[3],0.559
same,fraction of 1-bp insertions among edited reads,[4],0.193
same,fraction of GFP+ cells,[1],1.25 ± 0.38
CCN1CCN(CC(=O)Nc2ccc(-c3cccc4c(=O)cc(N5CCOCC5)oc34)c3sc4ccccc4c23)CC1,fraction of edited reads among all mapped reads,[2],0.0396
same,fraction of microhomology deletions among edited reads,[3],0.588
same,fraction of 1-bp insertions among edited reads,[4],0.0821
same,fraction of GFP+ cells,[1],1.08 ± 0.16
CCN(CC)CCCC(C)Nc1ccnc2cc(Cl)ccc12 (centres undefined) [Chloroquine Phosphate],fraction of GFP+ cells,[1],0.703 ± 0.14
Cc1ccc(C(=O)NCCCCCC(=O)Nc2ccccc2N)cc1,fraction of edited reads among all mapped reads,[2],0.0825
same,fraction of 1-bp insertions among edited reads,[4],0.292
same,fraction of GFP+ cells,[1],1.26 ± 0.13
O=c1cc(N2CCOCC2)oc2c(-c3ccc4c(c3)OCCO4)csc12,fraction of edited reads among all mapped reads,[2],0.0488
same,fraction of microhomology deletions among edited reads,[3],0.568
same,fraction of 1-bp insertions among edited reads,[4],0.201
same,fraction of GFP+ cells,[1],0.48 ± 0.029
NC(=O)c1cc(F)cc2c1C(=O)N(C1CCN(C3CCC(F)(F)CC3)CC1)C2,fraction of GFP+ cells,[1],0.792 ± 0.12
Nc1[nH]cnc2ncnc1-2 [Adenine HCl],fraction of GFP+ cells,[1],1.31 ± 0.32
Cc1cccc(CC(=O)N2CCc3c2ccc(-c2cn(C)c4ncnc(N)c24)c3F)n1,fraction of edited reads among all mapped reads,[2],0.114
same,fraction of microhomology deletions among edited reads,[3],0.501
same,fraction of 1-bp insertions among edited reads,[4],0.337
same,fraction of GFP+ cells,[1],0.925 ± 0.19
O=c1c(-c2ccc(O)cc2)coc2cc(O)cc(O)c12 [Genistein],fraction of edited reads among all mapped reads,[2],0.113
same,fraction of microhomology deletions among edited reads,[3],0.529
same,fraction of 1-bp insertions among edited reads,[4],0.253
same,fraction of GFP+ cells,[1],1.07 ± 0.17

# Reference: the supplement of paper PMC8387472
